Measured values taken from PubChem BioAssay AID504915 (The Scripps Research Institute Molecular Screening Center, 2011).
The other results are listed elsewhere or left out. Values without a mark were called inactive. Activity calls are given as the source filed them. Cut-off read from the data, not from the text of the source: active = activation above about 17%; inactive = the rest.

Biological target: 5-hydroxytryptamine receptor 5A (Homo sapiens) (UniProt P47898)
Assay: activation of human 5-HT5A receptor – cell-based, luminescence, confirmation (AID 504915);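 note: 0% = cells with vehicle only and 100% = full reference agonist response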
Details: HTR5A agonist cell assay, at 9.3 µM, stronger effect = higher value

Chain of 5-hydroxytryptamine receptor 5A (Homo sapiens) (P47898 whole entry, looked up): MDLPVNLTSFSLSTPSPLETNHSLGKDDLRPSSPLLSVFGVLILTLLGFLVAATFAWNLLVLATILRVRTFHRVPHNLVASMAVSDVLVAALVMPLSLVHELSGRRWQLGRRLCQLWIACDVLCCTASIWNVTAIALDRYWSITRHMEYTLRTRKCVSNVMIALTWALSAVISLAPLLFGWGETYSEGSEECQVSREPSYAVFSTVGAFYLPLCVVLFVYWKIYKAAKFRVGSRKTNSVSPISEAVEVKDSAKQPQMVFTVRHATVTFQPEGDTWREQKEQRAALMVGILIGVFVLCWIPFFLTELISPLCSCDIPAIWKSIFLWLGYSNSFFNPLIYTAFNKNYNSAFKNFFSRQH

SMILES | activation
Cc1oc2c(F)c(F)c(F)c(F)c2c1S(=O)(=O)Nc1cccc(C(F)(F)F)c1 | -4.5%
CN1c2ccc(C=O)c3c(C=O)ccc(c23)N(C)C1(C)C | -0.75%
Cc1ccc(CN2CCN(Cc3ccc(OCCO)cc3)CC2CCO)o1 (stereo not given) | 2.89%
CCOc1ccc(NC(=O)Nc2cc(C)on2)cc1 | -2.78%
COc1ccc(S(=O)(=O)N2CCN(CC(=O)N3c4ccccc4CC3C)CC2)cc1OC (stereo not given) | 5.85%
Cc1cccc2sc(N(CCCN(C)C)C(=O)CCS(=O)(=O)c3ccccc3)nc12 | 5.39%
COc1ccccc1S(=O)(=O)NCc1ccc(C(=O)N(C)Cc2ccc(F)cc2)cc1 | -2.33%
O=C(OC12CC3CC(CC(C3)C1)C2)c1ccc(NCc2cc(O)ccc2O)cc1 | 7.13%
Cc1ccc(C(=O)N/C(=C/c2ccco2)C(=O)NCCc2c[nH]c3ccccc23)cc1C | -0.29%
CC(=O)N1CCN(c2ccccc2NC(=S)NC(=O)c2cc3ccccc3o2)CC1 | 4.36%
COc1cccc(OCC(=O)Nc2ccccc2C(N)=O)c1 | 26.9% (active)
CCN(CC(=O)Nc1cccc(S(=O)(=O)N2CCCCC2)c1)Cc1ccccc1 | 1.96%
O=C(CNCc1ccco1)Nc1cc(S(=O)(=O)N2CCOCC2)ccc1N1CCCC1 | -0.44%
CC(NC(=O)c1cc(-c2ccccc2)on1)c1ccccc1 (stereo not given) | -0.01%
CCC(C)NC(=O)CCCc1ccccc1 (stereo not given) | 0.89%
c1ccc(-n2nc3ccccc3n2)cc1 | 1.33%
CNC(=S)N/N=C/c1ccc(OCc2ccccc2)c(Br)c1 | 0.4%
CC1(C)C2CCC1(CS(=O)(=O)NCCc1c[nH]c3ccccc13)C(=O)C2 (stereo not given) | 35.4% (active)
Cc1ccc(-c2csc(SCC(=O)Nc3cc(C)on3)n2)cc1 | 2.91%
CC(C)OC(=O)c1c(NC(=O)c2ccco2)sc2c1CCCC2 | 0.39%
CC(C)CC(=O)N/C(N)=N/c1nc2ccccc2s1 | -0.51%
CCn1nc(C(=O)OCC(=O)N2c3ccccc3CC2C)c2ccccc2c1=O (stereo not given) | -1.95%
O=C(CC1Nc2ccccc2NC1=O)Nc1ccccc1 (stereo not given) | 3.07%
CC1CCN(S(=O)(=O)c2nnc(NC(=O)COc3ccccc3F)s2)CC1 | -0.56%
Cc1c(C(=O)OCC(=O)N(CCC#N)c2ccccc2)oc2c1ccc1ccccc12 | 61.4% (active)
